# Compound activity: PubChem, National Center for Advancing Translational Sciences (NCATS)
# CHX counter = Cycloheximide Counterscreen for Small Molecule Inhibitors of Shiga Toxin; actives 12% (n = 300,000); cell reporter, cycloheximide protein synthesis inhibition counterscreen; max response, %; in the data active = max response mostly above about 13%, no sharp cut-off; inactive = mostly below about 14%; note: read at 38.3 µM for the half of the compounds with a filed dose
# Pf growth 96h = Primary qHTS for delayed death inhibitors of the malarial parasite plastid, 96 hour incubation. P. falciparum luciferase reporter growth, 96 h. Potency, µM (series often up to 28.7 µM), most hits filed as inhibitors. actives 6.9% (n = 320,000)
#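 Erythrocytes infected with luciferase-expressing P. falciparum were dispensed at 2% hematocrit and 0.05% parasitemia (final), then incubated with compounds 96 hours at 37 C in 5% CO2. Luminescence after detection reagent addition reported growth.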
# Pf growth 48h = Primary qHTS for delayed death inhibitors of the malarial parasite plastid, 48 hour incubation. P. falciparum luciferase growth in erythrocytes, 48 h. actives 5.9% (n = 310,000). Potency, µM (top dose mostly 28.7 µM), usual class: inhibitors
#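 Growth was read as firefly luciferase luminescence after a 48 h, 37 C, 5% CO2 exposure of compounds to reporter-bearing P. falciparum cultures (0.1% parasitemia, 2% hematocrit final) in Albumax-supplemented RPMI 1640.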
# HCMV antiviral = qHTS Assay for inhibitors of the human cytomegalovirus (HCMV). AID 1259415, 2018. activity change, negative = inhibition, % at 57.5 µM. HFF cells, HCMV-luciferase reporter, 72 h; active compounds read low. actives 4.5% (n = 410,000); in the data active = activity change below about -60%; inconclusive = no clear call, values can overlap the other calls; inactive = above about -39%
#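 Steps: HFFs plated, 16 h 37C; compounds added; HCMV-luciferase added to MOI 1 PFU/cell; 72 h 37C; OneGlo reagent, 5 min room temperature; luminescence read, normalized to controls.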
# HCV inhibitor = qHTS Assay for Inhibitors of Hepatitis C Virus (HCV); Huh7.5.1 HCVcc-Cre infection, luciferase reporter, 44 h; Potency, µM (top dose mostly 41.8 µM), most hits filed as inhibitors; actives 3.4% (n = 340,000)
#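 1,000 cells/well; 4 h culture; + compound; + HCVcc-Cre (~0.5 moi); 44 h; luciferase substrate, RT 15 min; read 15 sec.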
# Shiga toxin inh = A qHTS for Small Molecule Inhibitors of Shiga Toxin. Vero cells, Shiga toxin protein synthesis inhibition reporter. inhibition, % at 38.7 µM. actives 9.2% (n = 290,000). AID 2315, 2010; in the data active = inhibition mostly above about 28%, no sharp cut-off; inactive = mostly below about 43%
# Hits are given with their value; - = inactive; ? = inconclusive; . = no result shown; [ ] = remark or other dose. Rows were chosen to be rich in hits. Some 21% of all compounds tested hit in one or more screens of this group. Unless noted, calls come from the whole dose curve; as a rule, active = well fitted inhibition curve with a large enough effect; inconclusive = small, poorly fitted or top-dose-only effect, or another doubt; inactive = no such curve, though single readings can be large or run the other way.
SMILES,CHX counter,Pf growth 96h,Pf growth 48h,HCMV antiviral,HCV inhibitor,Shiga toxin inh
C/C(CC(=O)N(C(C)C)C(C)C)=N\NC(=O)c1ccccc1Br,-,-,-,-,-,-
c1coc(-c2nnc(-c3cccs3)o2)c1,49,-,-,-,-,81
COC(=O)[C@H](Cc1ccccc1)NC(=O)/C=C/[C@H]1O[C@@H](n2cc(C)c(=O)[nH]c2=O)C[C@@H]1O,.,.,.,-,.,.
Cc1cc(C)c2nc(SCC(=O)Nc3cc(C)on3)c(C#N)cc2c1,-,-,-,-,-,-
O=C(Nc1ccccc1Cl)N1CCC2(CC1)Oc1ccccc1C(=O)N2Cc1ccc(F)cc1,.,.,.,-,.,.
Cc1ccc(NC(=O)Cc2c[nH]c3ccccc23)cc1S(=O)(=O)N1CCCCCC1,-,12µM,13µM,-,-,-
CC[N+](CC)(CC)CCCOC(=O)C(O)(c1ccccc1)C1CCCCC1 (stereo unspecified),-,.,2.9µM,-,-,-
COc1ccccc1C1OC(c2cccc([N+](=O)[O-])c2)=NN1C(C)=O (stereo unspecified),-,-,-,?,-,-
CNC(=O)c1ccc(NC(=O)COc2ccc(-c3nn(C)c(=O)c4ccccc34)cc2)cc1,.,.,.,-,.,.
CCCSc1nc2c([nH]c3ccccc32)c(=O)n1C,.,.,.,-,.,.
CCCCN(Cc1cc2cc(OC)ccc2[nH]c1=O)S(=O)(=O)c1ccc(C)cc1,-,-,?,-70,13µM,-
OC(CCN1CCCCC1)(c1ccccc1)C1CCCCC1 (stereo unspecified),-,.,.,-,.,-
Cn1cnc(CCNC(=O)[C@@H]2[C@@H](CO)[C@@H]3Cn4c(cccc4=O)[C@H]2N3C(=O)Nc2ccccc2)c1,.,.,.,-,.,.
CCOC(=O)c1c(NC(=O)c2c(N)n(CCCOC)c3nc4ccccc4nc23)sc2c1CCCC2,-,?,?,-,?,-
CC(C)Nc1nc(-c2ccccn2)nc(-c2ccccc2)c1C#N,-,?,-,-67,-,-
COc1ccc(N(CC(=O)Nc2cccc(C(C)=O)c2)S(=O)(=O)c2ccc(NC(C)=O)cc2)cc1,-,?,-,-,-,-
O=C1CC(c2cc(F)cc(F)c2)c2cc3c(cc2N1)OCO3 (stereo unspecified),.,.,.,-,.,.
CC1(C)Cc2c(c(-c3ccco3)nc3sc4c(NCCN5CCOCC5)ncnc4c23)CO1,-,?,8.3µM,-,?,-
COCCNC(=O)COC(=O)c1ccc(OCC(=O)Nc2ccccc2OC)c(OC)c1,-,-,-,-,-,-
Cc1nc2cccnc2n1C1CCN(C(=O)Nc2ccccc2C(F)(F)F)CC1,.,.,.,-,.,.
c1ccc(-n2cc(CN3CCCC(CN4CCCC4)C3)c(-c3ccc4c(c3)OCO4)n2)cc1 (stereo unspecified),-,-,?,?,13µM,-
CCN1CCN(Cc2ccc(OC)c(OCc3ccccc3)c2)CC1,-,-,-,-,-,-
COc1ccc(-c2c(C)nn3c(C(F)(F)F)cc(C)nc23)cc1OC,.,.,.,-,.,.
CC(Oc1ccc2ccc(=O)oc2c1)C(=O)N1CCOCC1 (stereo unspecified),.,-,-,-,-,.
Cc1cccc(NC(=O)c2sc3nc(-c4ccccc4)cn3c2C)n1,36,?,?,?,13µM,66
SMILES,CHX counter,Pf growth 96h,Pf growth 48h,HCMV antiviral,HCV inhibitor,Shiga toxin inh
CC(Oc1ccc(Br)cc1)C(=O)N(Cc1ccccc1)c1c(N)n(Cc2ccccc2)c(=O)[nH]c1=O (stereo unspecified),.,.,.,-,.,.
CSc1ccc(NC(=O)Nc2cccn(Cc3ccccc3)c2=O)cc1,29,-,-,-84,3.5µM,64
CCCN1CCC(N(CCc2ccccc2)Cc2ccccc2)CC1,-,12µM,?,-,?,-
COC(=O)C1=C(c2ccc(F)cc2OCc2ccccc2)C[C@@H]2CC[C@H]1N2C(=O)NCc1ccc(OC)cc1,.,?,13µM,-,?,.
CC(=O)N1CCc2c(sc(NC(=O)CSc3ccc(C)cc3)c2-c2nc3ccccc3s2)C1,.,.,.,-,.,.
O=C(Nc1cnc2ccccc2c1)c1ccco1,33,-,-,-,-,68
c1ccc(-n2cc(CNCCc3cscn3)c(-c3ccc4c(c3)OCO4)n2)cc1,-,-,?,-,-,-
OC(C#CCN1CCCCCC1)(c1ccccc1)c1cccnc1 (stereo unspecified),-,12µM,?,-,-,-
COc1ccc(S(=O)(=O)N2CCCCC2)cc1NC(=O)C1CSC2(C)CCC(=O)N12 (stereo unspecified),-,-,?,.,-,-
O=C(NCCSCc1ccccc1)c1ccccc1,-,-,?,-,-,-
Cc1cccn2cc(-c3ccc(F)cc3)nc12,39,-,-,-,-,71
COc1ccccc1NC(=O)CC(NCc1ccccc1)C(=O)O (stereo unspecified),-,2.6µM,-,-,-,-
CC1CN=C(c2cc(Cl)c(N)c(Cl)c2)c2c3ccc(C(F)(F)F)cc3nn21 (stereo unspecified),.,.,.,-,.,.
CCC1CCCCN1C(=O)CSc1nnc(-c2c[nH]c3ccccc23)o1 (stereo unspecified),16.2,-,.,-,?,-
COc1ccc(C2=NOC(C(=O)NCc3ccc(F)cc3)C2)cc1OC (stereo unspecified),-,2.3µM,-,?,?,-
CC1=C(C(=O)Nc2ccccc2C)C(c2cccs2)n2nc(SCc3ccccc3)nc2N1 (stereo unspecified),.,.,.,-65,.,.
CCN(CC)C(=O)c1sc2c(c1C)c(=O)n(-c1ccc(C)c(C)c1)c(=O)n2CC(=O)Nc1ccc(F)cc1,.,.,.,-,.,.
COc1ccccc1NC(=O)C1=C(C)NC(SCC(=O)c2ccc(C)cc2)=C(C#N)C1c1ccco1 (stereo unspecified),-,-[5.75 µM],.,-,.,-
O=C(O)c1cccc(N=Nc2c(O)[nH]c(=O)[nH]c2=O)c1,-,-,-,-,-,-
CCOC(=S)SCc1cn2cccc(C)c2n1,24,-,-,-,-,-
COc1ccc(Cl)cc1NC(=O)C[n+]1cccc(C)c1,-,-,11.7µM,-,-,-
c1coc(Cn2c(SCc3nc4ccccc4[nH]3)nnc2-c2cccs2)c1,-,10µM,-,?,-,-
CCc1ccc(-c2nn(CC(=O)NC3CCCCC3)c3c2cnc2ccc(F)cc23)cc1,.,.,.,-,.,.
O=C(c1ccc(S(=O)(=O)NCc2ccco2)cc1)N1CCN(Cc2ccccc2)CC1,-,-,-,-,?,-
O=C(Nc1ccc(-c2csc(Nc3ccc(Cl)cc3)n2)cc1)c1cc([N+](=O)[O-])cc(C(F)(F)F)c1,-,?,?,-,?,-
SMILES,CHX counter,Pf growth 96h,Pf growth 48h,HCMV antiviral,HCV inhibitor,Shiga toxin inh
O=C(NCc1cccn1Cc1ccccc1)Nc1ccc(Br)cc1F,.,.,.,-83,.,.
Cc1nc(N2CCN(C(=O)c3ccco3)CC2)c(C#N)c2c1CCCC2,-,?,?,-,?,-
Cc1ccnc(N2C(=O)c3cccc4c([N+](=O)[O-])ccc(c34)C2=O)c1,-,-,-,-,11µM,-
O=[N+]([O-])c1ccc(OCC2CC(c3ccccc3)=NO2)cc1 (stereo unspecified),-,-,-,-,-,-
CC(C)(C)n1nnnc1C(c1cc2cc3c(cc2[nH]c1=O)OCO3)N1CCN(c2ccccc2)CC1 (stereo unspecified),-,-,1.7µM,-,-,-
O=C([C@H]1[C@H](CO)[C@H]2Cn3c(cccc3=O)[C@@H]1N2C(=O)c1ccc(F)cc1)N1CCCCC1,.,.,.,-,.,.
CC(=O)N1C[C@H]2CON(C)[C@H]2C[C@H]1c1cccc(-c2ccccc2C)c1,.,.,.,-,-,.
